Tested on: Vero E6 infected with SARS-CoV-2
Assay: inhibition of SARS-CoV-2 cytopathic effect; higher = more antiviral protection, active = above 15
Settings: 48 h

Measured: inhibition of SARS-CoV-2 cytopathic effect

COCC[n+]1c2c(n(Cc3cnccn3)c1C)C(=O)c1ccccc1C2=O
inactive: 1 nM 0.33% | 8.33 nM 4.83% | 100 nM 2.74% | 833.33 nM -2.2% | 10000 nM -9.2%

N=C(N)NCCC[C@@H](NC(=O)[C@@H]1CCCN1C(=O)[C@@H]1CSSCCC(=O)N[C@@H](Cc2ccc(O)cc2)C(=O)N[C@@H](Cc2ccccc2)C(=O)N[C@@H](CCC(N)=O)C(=O)N[C@@H](CC(N)=O)C(=O)N1)C(=O)NCC(N)=O [desmopressin-acetate]
inactive: 1 nM -0.33% | 8.33 nM -2.9% | 100 nM 0.69% | 833.33 nM 0.25% | 10000 nM 0.02%

COc1cc2nc(N3CCCN(C)CC3)nc(NC3CCN(Cc4ccccc4)CC3)c2cc1OC
inactive: 1 nM 0.59% | 8.33 nM 0.41% | 100 nM -2.3% | 833.33 nM 1.53% | 10000 nM 11.7%

NCCC(=O)N[C@@H](Cc1c[nH]cn1)C(=O)O [carnosine]
inactive: 1 nM -0.87% | 8.33 nM -1.74% | 100 nM -2.85% | 833.33 nM -2.56% | 10000 nM -17.4%

OC[C@@H](O)[C@@H](O)[C@@H](O)CO [ribitol]
inactive: 1 nM 2.52% | 8.33 nM 3.83% | 100 nM 1.9% | 833.33 nM 3.1% | 10000 nM 1.14%

CCCCc1ccc(C(N)=O)nc1 [bupicomide]
inactive: 1 nM 2.98% | 8.33 nM 0.4% | 100 nM -0.52% | 833.33 nM -0.04% | 10000 nM 3.08%

O=C(Nc1ccccc1)[C@]12C[C@H]1/C(=N\O)c1ccccc1O2
inactive: 1 nM 1.02% | 8.33 nM 3.35% | 100 nM -0.61% | 833.33 nM -0.42% | 10000 nM 1.97%

Source: the supplement of paper PMC13380429
